Laboratory results as given in the supplement of paper PMC11732987, “Enantioselective OTUD7B fragment discovery through chemoproteomics screening and high-throughput optimisation” (Communications Chemistry, 2025).

Columns and labels:
Assay in all cases: log2 ratio of Biotin-Ahx-Ub-VS probe labelling (fragment/DMSO); higher = less target engagement (more negative = stronger competition), active = hit call of the paper (q ≤ 0.05, log2 ratio ≤ -1)
Details in all cases: compound concentration: 200 uM; treatment time: 3 h
USP42 = target: T1, USP42 (UniProt Q9H9J4)
T1 sequence (whole entry): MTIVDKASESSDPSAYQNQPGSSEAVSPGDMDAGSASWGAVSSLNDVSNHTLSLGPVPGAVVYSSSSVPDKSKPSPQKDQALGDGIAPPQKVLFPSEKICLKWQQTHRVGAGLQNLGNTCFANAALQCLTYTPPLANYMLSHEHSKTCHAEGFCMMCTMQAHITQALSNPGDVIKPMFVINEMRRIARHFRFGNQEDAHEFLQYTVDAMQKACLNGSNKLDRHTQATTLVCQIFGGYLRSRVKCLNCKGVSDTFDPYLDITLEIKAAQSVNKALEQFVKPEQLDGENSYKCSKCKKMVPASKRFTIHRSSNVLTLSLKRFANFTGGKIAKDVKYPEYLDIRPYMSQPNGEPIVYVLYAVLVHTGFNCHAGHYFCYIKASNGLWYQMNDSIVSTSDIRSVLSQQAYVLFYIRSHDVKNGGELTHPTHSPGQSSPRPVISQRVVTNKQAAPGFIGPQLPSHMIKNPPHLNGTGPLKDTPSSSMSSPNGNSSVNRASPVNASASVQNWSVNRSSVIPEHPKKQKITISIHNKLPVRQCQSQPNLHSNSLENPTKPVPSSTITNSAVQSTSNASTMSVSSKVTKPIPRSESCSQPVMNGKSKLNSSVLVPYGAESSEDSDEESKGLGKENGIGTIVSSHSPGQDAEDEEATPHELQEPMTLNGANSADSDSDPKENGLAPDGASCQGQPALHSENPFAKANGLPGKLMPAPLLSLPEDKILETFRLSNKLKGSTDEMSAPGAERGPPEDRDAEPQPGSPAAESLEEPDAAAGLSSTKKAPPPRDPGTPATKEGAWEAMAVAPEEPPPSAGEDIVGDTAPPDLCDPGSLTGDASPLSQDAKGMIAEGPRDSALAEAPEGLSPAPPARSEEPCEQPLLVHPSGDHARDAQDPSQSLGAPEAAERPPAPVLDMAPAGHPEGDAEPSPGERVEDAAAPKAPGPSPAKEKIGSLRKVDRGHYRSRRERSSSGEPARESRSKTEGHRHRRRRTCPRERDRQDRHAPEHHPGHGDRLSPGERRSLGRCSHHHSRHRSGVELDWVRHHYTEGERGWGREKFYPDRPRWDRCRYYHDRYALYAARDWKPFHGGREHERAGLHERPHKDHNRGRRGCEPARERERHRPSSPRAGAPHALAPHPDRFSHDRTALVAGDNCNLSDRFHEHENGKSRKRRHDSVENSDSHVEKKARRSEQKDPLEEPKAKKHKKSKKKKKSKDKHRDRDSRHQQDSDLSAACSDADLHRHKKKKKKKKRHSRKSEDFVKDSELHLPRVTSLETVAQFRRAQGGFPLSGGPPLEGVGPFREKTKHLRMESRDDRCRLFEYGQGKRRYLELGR
Outline: (§1)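 Using Biotin-Ahx-Ub-VS at 0.5 µM final for 1 h, DUBs were labelled in HEK293T lysate (495 µg per sample) that had first been treated in triplicate with fragment at 200 µM or vehicle for 3 h. NeutrAvidin enrichment, LysC and trypsin digestion and diaPASEF LC-MS/MS followed. Spectronaut label-free quantities were global-median-normalised. Values are average log2 fragment/vehicle ratios by unpaired t-test, using proteins with ≥2 unique peptides.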

USP46 = USP46 (UniProt P62068)
Outline: as §1

USP47 = target: T2, USP47 (UniProt Q96K76)
T2 sequence (whole entry): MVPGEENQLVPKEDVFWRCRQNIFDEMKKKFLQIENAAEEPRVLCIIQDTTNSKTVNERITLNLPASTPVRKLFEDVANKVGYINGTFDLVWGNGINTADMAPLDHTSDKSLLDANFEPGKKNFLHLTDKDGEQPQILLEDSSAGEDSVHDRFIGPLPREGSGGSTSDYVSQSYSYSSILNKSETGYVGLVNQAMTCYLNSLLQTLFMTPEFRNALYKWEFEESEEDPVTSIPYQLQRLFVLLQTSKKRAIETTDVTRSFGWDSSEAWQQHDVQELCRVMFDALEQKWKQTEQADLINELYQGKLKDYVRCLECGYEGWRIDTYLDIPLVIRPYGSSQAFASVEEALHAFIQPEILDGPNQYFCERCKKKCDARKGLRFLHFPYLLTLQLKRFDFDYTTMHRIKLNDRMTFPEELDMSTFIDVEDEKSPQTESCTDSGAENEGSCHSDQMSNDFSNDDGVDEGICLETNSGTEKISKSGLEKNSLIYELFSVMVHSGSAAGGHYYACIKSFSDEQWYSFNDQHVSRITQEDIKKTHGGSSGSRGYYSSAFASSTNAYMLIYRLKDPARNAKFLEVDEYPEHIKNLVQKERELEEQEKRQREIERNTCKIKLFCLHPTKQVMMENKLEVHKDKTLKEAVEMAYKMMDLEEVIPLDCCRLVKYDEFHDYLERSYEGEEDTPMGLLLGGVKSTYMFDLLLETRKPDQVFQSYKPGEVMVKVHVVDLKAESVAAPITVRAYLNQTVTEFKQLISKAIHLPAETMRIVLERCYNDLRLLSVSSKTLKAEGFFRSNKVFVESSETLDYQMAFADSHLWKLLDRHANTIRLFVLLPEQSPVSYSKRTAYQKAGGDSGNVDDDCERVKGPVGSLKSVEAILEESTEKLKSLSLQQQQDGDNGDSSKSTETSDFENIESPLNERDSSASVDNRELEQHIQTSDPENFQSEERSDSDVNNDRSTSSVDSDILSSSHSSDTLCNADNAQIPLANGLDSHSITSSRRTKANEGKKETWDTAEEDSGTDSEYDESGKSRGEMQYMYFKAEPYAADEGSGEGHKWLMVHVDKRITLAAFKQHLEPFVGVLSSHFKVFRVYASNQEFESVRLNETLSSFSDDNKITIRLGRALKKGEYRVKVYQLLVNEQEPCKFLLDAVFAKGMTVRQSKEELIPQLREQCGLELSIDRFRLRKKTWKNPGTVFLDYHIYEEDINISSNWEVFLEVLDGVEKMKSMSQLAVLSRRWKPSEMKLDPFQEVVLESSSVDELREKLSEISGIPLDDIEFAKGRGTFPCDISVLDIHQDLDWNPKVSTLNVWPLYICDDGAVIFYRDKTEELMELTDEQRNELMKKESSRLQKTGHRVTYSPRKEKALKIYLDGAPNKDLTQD
Outline: as §1

USP48 = target: T3, USP48 (UniProt Q86UV5)
T3 sequence (whole entry): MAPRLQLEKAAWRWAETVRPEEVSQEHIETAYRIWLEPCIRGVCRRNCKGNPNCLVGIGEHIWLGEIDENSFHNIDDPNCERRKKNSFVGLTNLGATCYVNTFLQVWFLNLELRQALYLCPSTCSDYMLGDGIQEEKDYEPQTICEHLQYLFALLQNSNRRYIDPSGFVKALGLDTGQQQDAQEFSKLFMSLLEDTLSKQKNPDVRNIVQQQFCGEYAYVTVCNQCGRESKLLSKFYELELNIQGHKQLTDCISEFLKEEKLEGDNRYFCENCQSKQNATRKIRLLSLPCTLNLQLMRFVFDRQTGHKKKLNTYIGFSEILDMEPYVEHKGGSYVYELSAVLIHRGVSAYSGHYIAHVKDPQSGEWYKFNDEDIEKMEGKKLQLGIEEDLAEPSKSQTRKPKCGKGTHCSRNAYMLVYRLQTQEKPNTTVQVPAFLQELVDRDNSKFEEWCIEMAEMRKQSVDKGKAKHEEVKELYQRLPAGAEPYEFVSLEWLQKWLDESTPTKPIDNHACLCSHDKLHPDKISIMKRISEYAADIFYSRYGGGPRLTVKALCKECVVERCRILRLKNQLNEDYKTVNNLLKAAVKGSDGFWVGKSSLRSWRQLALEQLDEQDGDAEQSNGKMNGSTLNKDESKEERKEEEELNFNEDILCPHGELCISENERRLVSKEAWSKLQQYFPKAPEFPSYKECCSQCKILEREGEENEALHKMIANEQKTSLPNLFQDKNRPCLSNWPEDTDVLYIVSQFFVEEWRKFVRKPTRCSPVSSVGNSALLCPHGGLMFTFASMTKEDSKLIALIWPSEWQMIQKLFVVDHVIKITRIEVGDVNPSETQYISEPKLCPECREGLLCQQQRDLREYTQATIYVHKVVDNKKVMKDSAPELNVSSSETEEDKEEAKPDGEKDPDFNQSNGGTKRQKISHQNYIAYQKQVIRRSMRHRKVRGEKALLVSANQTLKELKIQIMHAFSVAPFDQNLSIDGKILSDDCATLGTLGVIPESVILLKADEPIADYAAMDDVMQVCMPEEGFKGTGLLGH
Outline: as §1

USP5 = target: T4, USP5 (UniProt P45974)
T4 sequence (whole entry): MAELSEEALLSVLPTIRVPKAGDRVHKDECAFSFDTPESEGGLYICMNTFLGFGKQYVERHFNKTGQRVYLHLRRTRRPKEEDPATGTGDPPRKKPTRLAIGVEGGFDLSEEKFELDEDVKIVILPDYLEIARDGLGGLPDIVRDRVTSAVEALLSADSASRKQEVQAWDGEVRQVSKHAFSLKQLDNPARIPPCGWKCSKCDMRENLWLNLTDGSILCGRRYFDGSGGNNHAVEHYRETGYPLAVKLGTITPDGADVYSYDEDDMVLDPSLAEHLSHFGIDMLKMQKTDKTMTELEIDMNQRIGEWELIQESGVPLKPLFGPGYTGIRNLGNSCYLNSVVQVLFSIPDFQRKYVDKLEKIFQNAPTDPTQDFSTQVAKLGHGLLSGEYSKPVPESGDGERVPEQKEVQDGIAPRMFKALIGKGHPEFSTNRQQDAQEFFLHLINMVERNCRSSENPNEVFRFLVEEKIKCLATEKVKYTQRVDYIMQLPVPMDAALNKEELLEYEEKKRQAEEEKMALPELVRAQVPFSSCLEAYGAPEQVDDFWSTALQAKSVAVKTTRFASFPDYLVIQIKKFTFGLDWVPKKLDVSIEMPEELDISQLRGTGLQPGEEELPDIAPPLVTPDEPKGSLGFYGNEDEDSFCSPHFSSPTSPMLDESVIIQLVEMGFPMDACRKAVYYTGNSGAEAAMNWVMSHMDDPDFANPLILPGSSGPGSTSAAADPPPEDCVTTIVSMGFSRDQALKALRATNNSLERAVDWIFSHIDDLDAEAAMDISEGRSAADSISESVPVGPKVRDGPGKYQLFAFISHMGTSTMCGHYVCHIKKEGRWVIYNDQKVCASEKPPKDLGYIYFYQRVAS
Outline: as §1

USP54 = USP54 (UniProt Q70EL1)
Outline: as §1

USP7 = USP7 (UniProt Q93009)
Outline: as §1

USP8 = target: T5, USP8 (UniProt P40818)
T5 sequence (whole entry): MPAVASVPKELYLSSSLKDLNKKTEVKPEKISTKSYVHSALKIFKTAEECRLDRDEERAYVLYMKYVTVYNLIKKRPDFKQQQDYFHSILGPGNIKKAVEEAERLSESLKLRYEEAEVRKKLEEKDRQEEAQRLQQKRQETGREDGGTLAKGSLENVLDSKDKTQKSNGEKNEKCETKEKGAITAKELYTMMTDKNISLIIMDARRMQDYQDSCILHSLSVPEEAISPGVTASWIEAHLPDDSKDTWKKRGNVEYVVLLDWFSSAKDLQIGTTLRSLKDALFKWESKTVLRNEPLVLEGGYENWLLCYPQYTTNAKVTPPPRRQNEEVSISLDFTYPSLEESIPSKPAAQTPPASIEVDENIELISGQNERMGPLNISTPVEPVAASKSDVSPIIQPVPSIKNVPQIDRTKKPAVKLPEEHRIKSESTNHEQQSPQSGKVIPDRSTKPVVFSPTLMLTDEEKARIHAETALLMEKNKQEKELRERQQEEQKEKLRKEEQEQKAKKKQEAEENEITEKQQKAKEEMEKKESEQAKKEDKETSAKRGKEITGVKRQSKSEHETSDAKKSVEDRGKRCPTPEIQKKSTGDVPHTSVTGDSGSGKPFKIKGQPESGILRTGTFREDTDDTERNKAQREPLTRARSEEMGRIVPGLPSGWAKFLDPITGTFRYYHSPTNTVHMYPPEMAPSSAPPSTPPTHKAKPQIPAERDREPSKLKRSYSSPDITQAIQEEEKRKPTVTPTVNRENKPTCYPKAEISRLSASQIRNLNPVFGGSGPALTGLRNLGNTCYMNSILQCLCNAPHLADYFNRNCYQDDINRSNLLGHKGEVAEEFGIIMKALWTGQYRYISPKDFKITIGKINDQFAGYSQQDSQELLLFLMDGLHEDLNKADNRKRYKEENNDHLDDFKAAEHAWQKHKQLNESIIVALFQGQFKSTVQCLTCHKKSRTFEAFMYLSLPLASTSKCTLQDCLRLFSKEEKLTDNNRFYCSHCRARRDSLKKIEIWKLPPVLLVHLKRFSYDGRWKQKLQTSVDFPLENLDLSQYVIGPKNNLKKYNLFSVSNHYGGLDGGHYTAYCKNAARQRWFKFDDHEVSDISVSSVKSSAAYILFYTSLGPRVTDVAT
Outline: as §1

Measured: log2 ratio of Biotin-Ahx-Ub-VS probe labelling

Sequence of USP7 (Q93009 whole entry, looked up): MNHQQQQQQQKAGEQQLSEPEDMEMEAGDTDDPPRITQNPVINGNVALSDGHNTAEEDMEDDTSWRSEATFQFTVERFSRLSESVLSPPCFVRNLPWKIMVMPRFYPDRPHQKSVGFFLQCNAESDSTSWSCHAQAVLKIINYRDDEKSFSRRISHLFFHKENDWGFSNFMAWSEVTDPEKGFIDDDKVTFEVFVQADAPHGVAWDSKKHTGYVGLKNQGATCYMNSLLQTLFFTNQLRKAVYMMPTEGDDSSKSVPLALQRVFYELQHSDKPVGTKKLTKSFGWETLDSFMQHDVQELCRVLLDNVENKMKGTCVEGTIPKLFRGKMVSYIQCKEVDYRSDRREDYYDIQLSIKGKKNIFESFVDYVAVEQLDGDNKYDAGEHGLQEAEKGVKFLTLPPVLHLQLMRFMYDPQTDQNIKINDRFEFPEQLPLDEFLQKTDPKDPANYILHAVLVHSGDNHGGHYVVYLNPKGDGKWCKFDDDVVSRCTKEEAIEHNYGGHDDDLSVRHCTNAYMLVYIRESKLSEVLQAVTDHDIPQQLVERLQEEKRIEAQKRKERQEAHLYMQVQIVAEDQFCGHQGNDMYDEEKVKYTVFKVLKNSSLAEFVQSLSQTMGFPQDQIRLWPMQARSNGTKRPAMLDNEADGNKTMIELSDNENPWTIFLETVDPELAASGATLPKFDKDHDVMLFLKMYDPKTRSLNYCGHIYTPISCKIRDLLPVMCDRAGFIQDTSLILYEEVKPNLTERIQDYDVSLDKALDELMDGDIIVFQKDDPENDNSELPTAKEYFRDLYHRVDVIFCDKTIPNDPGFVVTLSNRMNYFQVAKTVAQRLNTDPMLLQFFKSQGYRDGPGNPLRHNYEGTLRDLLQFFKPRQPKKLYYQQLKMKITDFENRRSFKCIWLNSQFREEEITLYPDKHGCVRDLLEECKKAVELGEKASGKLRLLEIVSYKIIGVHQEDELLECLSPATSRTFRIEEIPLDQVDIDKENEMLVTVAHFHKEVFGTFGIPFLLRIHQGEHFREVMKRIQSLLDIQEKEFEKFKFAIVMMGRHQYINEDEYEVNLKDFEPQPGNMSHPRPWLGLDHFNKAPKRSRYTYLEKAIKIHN
Sequence of USP54 (Q70EL1 whole entry): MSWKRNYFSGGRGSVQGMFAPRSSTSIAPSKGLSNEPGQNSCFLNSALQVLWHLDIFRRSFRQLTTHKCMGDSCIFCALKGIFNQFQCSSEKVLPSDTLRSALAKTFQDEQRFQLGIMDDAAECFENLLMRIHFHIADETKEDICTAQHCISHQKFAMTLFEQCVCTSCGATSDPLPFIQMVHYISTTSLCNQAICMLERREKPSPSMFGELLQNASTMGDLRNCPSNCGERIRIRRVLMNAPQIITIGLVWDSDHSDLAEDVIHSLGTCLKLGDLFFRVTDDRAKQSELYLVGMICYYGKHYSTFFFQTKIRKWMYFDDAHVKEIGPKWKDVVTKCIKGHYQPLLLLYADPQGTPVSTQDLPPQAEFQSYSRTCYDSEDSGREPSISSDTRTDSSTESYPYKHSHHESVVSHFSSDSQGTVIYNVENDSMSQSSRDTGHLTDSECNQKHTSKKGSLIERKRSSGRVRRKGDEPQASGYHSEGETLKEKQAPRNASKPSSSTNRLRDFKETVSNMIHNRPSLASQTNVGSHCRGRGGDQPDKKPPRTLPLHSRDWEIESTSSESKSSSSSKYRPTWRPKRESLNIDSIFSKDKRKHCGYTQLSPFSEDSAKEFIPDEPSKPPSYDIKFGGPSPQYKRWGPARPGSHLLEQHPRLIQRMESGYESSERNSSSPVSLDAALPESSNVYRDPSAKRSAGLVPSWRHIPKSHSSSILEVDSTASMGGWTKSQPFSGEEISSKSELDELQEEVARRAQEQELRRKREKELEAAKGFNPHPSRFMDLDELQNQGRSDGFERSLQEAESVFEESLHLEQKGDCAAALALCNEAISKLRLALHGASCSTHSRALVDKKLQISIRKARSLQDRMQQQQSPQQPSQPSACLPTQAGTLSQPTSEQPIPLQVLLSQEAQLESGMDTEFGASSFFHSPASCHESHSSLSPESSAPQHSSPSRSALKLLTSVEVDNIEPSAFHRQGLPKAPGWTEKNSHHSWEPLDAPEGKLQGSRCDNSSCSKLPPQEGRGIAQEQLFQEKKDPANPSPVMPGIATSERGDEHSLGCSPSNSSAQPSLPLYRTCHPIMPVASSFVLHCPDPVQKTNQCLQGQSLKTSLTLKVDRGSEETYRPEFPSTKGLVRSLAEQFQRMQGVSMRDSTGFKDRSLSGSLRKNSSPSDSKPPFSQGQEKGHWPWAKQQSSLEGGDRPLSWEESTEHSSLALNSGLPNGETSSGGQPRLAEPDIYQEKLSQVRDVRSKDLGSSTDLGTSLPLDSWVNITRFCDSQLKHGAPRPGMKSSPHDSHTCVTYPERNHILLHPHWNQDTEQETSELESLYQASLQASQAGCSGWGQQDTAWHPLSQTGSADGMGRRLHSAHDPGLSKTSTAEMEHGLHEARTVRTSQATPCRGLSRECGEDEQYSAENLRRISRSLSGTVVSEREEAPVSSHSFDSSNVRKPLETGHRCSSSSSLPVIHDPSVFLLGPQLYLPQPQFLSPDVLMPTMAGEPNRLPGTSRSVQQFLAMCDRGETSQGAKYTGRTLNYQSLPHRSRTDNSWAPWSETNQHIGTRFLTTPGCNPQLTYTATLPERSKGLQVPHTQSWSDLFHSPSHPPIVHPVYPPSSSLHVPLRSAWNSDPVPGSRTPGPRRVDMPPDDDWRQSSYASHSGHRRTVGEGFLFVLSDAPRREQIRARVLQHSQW
Sequence of USP46 (P62068 whole entry): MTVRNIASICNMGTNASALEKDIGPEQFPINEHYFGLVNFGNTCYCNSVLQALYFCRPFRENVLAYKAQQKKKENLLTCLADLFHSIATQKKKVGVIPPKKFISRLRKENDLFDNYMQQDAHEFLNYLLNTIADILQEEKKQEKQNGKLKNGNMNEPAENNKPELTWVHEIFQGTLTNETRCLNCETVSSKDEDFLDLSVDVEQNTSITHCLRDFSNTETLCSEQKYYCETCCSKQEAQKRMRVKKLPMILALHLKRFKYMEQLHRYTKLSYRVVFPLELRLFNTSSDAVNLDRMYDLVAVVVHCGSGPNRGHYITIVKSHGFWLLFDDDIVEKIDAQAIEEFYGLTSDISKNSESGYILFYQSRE

Cl.Cn1c(CNC(=O)CCl)nc2cccnc21
inactive: USP42 -0.141 | USP46 -0.0593 | USP47 -0.0713 | USP48 -0.0748 | USP5 -0.0112 | USP54 0.0986 | USP7 -0.133 | USP8 -0.0336
